# Records with an inconclusive call do not appear. Entries that show only a call come without a potency. Active and inactive are the calls of the source. Unless noted, the call rests on the fitted dose curve; in most records, active means well fitted inhibition curve with a large enough effect; inconclusive means small, poorly fitted or top-dose-only effect; inactive means flat fitted curve, though single readings scatter. Where a SMILES comes first, the peptide text is derived from it. Bridges are numbered along the chain shown (N, C = ends). [ ]: non-standard residue; d: D form. hArg = N=C(N)NCCCC[C@H](N)C(=O)O; Mpa = O=C(O)CCS
# Legend:
# [1] = target: Glutathione peroxidase 1 (Homo sapiens) (UniProt P07203); assay: Primary qHTS Assay for Inhibitors of Recombinant Selenoprotein Glutathione Peroxidase 1 (GPX1) (AID 1845191); further: nearly all actives have a fitted effect of over 65% in size
# Glutathione peroxidase 1 (Homo sapiens), sequence (P07203 whole entry, looked up): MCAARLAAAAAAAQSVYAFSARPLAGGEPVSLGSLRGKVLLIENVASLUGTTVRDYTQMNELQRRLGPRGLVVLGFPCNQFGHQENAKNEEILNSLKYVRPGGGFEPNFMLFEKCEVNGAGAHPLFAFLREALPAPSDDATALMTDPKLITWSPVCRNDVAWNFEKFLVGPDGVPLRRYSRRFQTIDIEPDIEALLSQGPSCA
# Outline: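 GR-coupled assay: compounds preincubated 30 min at room temperature with GPX1, then reaction started with CHP; final 10 nM GPX1, 1 mM GSH, 0.5 mM CHP, 0.5 mM NADPH, 100 nM GR, 0.01% BSA, pH 7.5 Tris buffer. NADPH fluorescence (340/450 nm) read at 0 and 15 min.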
# [2] = target: Phospholipid hydroperoxide glutathione peroxidase GPX4 (Homo sapiens) (UniProt P36969); assay: Primary qHTS Assay for Inhibitors of Recombinant Selenoprotein Glutathione Peroxidase 4 (GPX4) (AID 1845192); further: nearly all actives have a fitted effect of over 65% in size
# Phospholipid hydroperoxide glutathione peroxidase GPX4 (Homo sapiens), sequence (P36969 whole entry, looked up): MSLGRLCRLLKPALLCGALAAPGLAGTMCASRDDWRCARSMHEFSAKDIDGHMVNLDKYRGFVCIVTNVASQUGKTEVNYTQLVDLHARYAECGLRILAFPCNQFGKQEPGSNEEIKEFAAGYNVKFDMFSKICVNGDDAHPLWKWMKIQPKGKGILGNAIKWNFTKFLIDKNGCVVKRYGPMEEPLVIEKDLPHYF
# Outline: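 GR-coupled assay: recombinant GPX4 preincubated 30 min with compound at room temperature; final 200 nM GPX4, 1 mM GSH, 0.5 mM cumene hydroperoxide, 0.5 mM NADPH, 100 nM GR, 0.01% BSA, pH 7.5 Tris. NADPH fluorescence (340/450 nm) read at 0 and 15 min.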
# [3] = qHTS drug screen for cell cycle checkpoint inhibitors in PARPi-resistant BRCA-mutant ovarian cancer cell lines. (AID 1963452; calls by dose curve); settings: PEO1/OlaR viability, CellTiter-Glo luminescence, 96 h, stronger effect = lower value
# Outline: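 PEO1, PEO4 and PEO1/OlaR ovarian cancer cells, 600 per well, exposed 96 h at 37C to a dilution series. Viability read by CellTiter-Glo luminescence, normalized to DMSO and empty wells; activity summarized as Z-AUC.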
# [4] = measured here: PEO1 parental Z-AUC
SMILES,Potency [1],Potency [2],Z-AUC [3],"Z-AUC [3, 4]",Z-AUC ([3]; measured here: PEO4 Z-AUC)
COc1ccc(-c2cc(=O)c3c(O)cc(O[C@@H]4O[C@H](CO[C@@H]5O[C@@H](C)[C@H](O)[C@@H](O)[C@H]5O)[C@@H](O)[C@H](O)[C@H]4O)cc3o2)cc1O,inactive,inactive,1.88 (inactive),1.52,0.98
C/C=C/C(=O)N(CC)c1ccccc1C,inactive,inactive,0.904 (inactive),0.852,0.821
NC(=O)CCCCC1CCSS1 (configuration not stated),–,inactive,–,–,–
O=c1[nH]c(=O)n([C@H]2C[C@H](O)[C@@H](CO)O2)cc1I,inactive,inactive,1.59 (inactive),0.705,0.916
O=C(O)c1ccc(OCCCOc2ccc(C(=O)O)cc2)cc1,inactive,inactive,–,–,–
CN(C(=O)c1c(O)c2ccccc2n(C)c1=O)c1ccccc1,inactive,inactive,0.957 (inactive),0.533,0.496
Cc1ccsc1C(=CCCN1CCC[C@@H](C(=O)O)C1)c1sccc1C,inactive,inactive,-0.0792 (inactive),0.789,0.901
CC[N+](C)(CC)CCOC(=O)C1c2ccccc2Oc2ccccc21,inactive,inactive,–,–,–
CC(=O)Oc1cccc(O)c1,inactive,inactive,–,–,–
Cn1cc(C(=O)[C@@H]2CCc3nc[nH]c3C2)c2ccccc21,inactive,inactive,–,–,–
C[n+]1ccccc1/C=N/O,inactive,inactive,–,–,–
C[C@H]1COc2c(C3(N)CC3)c(F)cc3c(=O)c(C(=O)O)cn1c23,inactive,inactive,–,–,–
CCCNC(C)C(=O)Nc1c(C)csc1C(=O)OC (configuration not stated),–,inactive,–,–,–
O=C(O)CNC(=O)c1ccccc1I,inactive,inactive,–,–,–
Nc1ccc(C(=O)Oc2ccccc2)c(O)c1,inactive,inactive,–,–,–
NC(=O)[C@@H]1CSSCCC(=O)N[C@@H](CCCCN=C(N)N)C(=O)NCC(=O)N[C@@H](CC(=O)O)C(=O)N[C@@H](Cc2c[nH]c3ccccc23)C(=O)N2CCC[C@H]2C(=O)N1 ([Mpa][hArg]GDWPC-NH2; disulfide 1-7),inactive,inactive,–,–,–
CC(C)c1cc2c(cc1S(=O)(=O)O)[C@@]1(C)CCC[C@@](C)(C(=O)O)[C@@H]1CC2,inactive,inactive,–,–,–
Cc1cc(OI)c(C(C)C)cc1-c1cc(C(C)C)c(OI)cc1C,inactive,inactive,–,–,–
C1CCN2C[C@@H]3C[C@@H](CN4CCCC[C@@H]34)[C@H]2C1,inactive,inactive,–,–,–
Cc1[nH]c(C)c(Cl)c(=O)c1Cl,inactive,inactive,–,–,–
CCCNC(C)(C)COC(=O)c1ccccc1,inactive,inactive,–,–,–
COc1nccnc1NS(=O)(=O)c1ccc(N)cc1,inactive,inactive,–,–,–

# From PubChem BioAssay (NCATS)
